This passage reports outcome and AC50 results from PubChem BioAssay (EPA / NIEHS).

What is called AC50 is the concentration giving half of the maximal activity seen.

The nature of test [1]: CPHEA_Stoker_NIS_Cytotoxicity: Cytotoxicity Assessment for CPHEA's Radioactive Iodide Uptake (RAIU) Assay for Sodium/Iodide Symporter (NIS) Inhibition, Stoker and Laws Labs (AID 2283897).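 As to AC50: active means loss of ATP signal versus DMSO meaning cytotoxicity.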 The method, boiled down: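 ATP luminescence (Cell Titer Glo) measured viability, with loss of signal normalized to DMSO controls. Cells: hNIS-HEK293T-EPA, seeded 40 hours prior. Dosing: 0.001–100uM, 2 hours, room temperature, uptake buffer pH 7.4.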

In test [2] the target is PGR (gene 5241) (UniProt P06401). The experiment in a line: TOX21_PR_BLA_Followup_Antagonist_ratio: Tox21 HEK293 Progesterone Receptor (PR) Antagonism Beta-lactamase Follow-Up Assay, Ratio (AID 2283934). The essentials:
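HEK293T PR-UAS-bla, 2% CS-FBS; 6 hr plating, then cpd + R5020 (1 nM final), 16 hr 37C/5% CO2. B/G FRET substrate 2 h RT. Ratio ch2/ch1 vs DMSO; CellTiter-Glo viability multiplexed, autofluorescence checked.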

Test [3] can be described thus: TOX21_PR_BLA_Followup_Agonist_viability: Viability Assessment in the Tox21 HEK293 Progesterone Receptor (PR) Agonism Beta-lactamase Follow-Up Assay (AID 2283935).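 Also: cells exposed to compound for 16 hr at 37 °C; signal loss means lower viability so actives are cytotoxic.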 The method, boiled down:
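HEK293T PR-UAS-bla, 3,000 cells/well, 2% CS-FBS; 6 hr pre-incubation; cpd in DMSO, 16 hr 37C; LiveBLAzer 2 hr RT, then CellTiter-Glo 30 min RT, luminescence. Decrease = lost viability.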

A short description of test [4]: TOX21_PR_BLA_Followup_Antagonist_viability: Viability Assessment in the Tox21 HEK293 Progesterone Receptor (PR) Antagonism Beta-lactamase Follow-Up Assay (AID 2283936).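 Also: hits lower the luminescence signal meaning cytotoxicity.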 The method, boiled down:
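PR-UAS-bla HEK293T cells (3,000/well, 2% charcoal-stripped FBS) given compound plus R5020 agonist, 16 h at 37C. CellTiter-Glo added after bla read, 30 min at room temperature; luminescence loss indicates cytotoxicity.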

Test [5] has as its target PGR (gene 5241) (UniProt P06401). The test is described as follows: TOX21_PR_LUC_Followup_Antagonist: Tox21 HEK293 Progesterone Receptor (PR) Antagonism Luciferase Follow-Up Assay (AID 2283938).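 Also: curve fitted upward as signal gain over DMSO baseline despite antagonist label.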 The method, boiled down: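 Cells are grown 5 days in charcoal-stripped-FBS assay medium, plated, left 5 h, then dosed with compound and incubated 16 h. ONE-Glo reagent is added and luminescence read after 30 min.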

The nature of test [6]: TOX21_PR_LUC_Followup_Antagonist_viability: Viability Assessment in the Tox21 HEK293 Progesterone Receptor (PR) Antagonism Luciferase Follow-Up Assay (AID 2283940). The essentials: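 Multiplexed viability counter-screen: after 5 days in charcoal-stripped-FBS medium, HEK293-PR-A-luc cells are plated, pinned with DMSO-dissolved compounds for 16 h at 37C, and ATP content is quantified luminescently via CellTiter-Glo.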

Test [7] can be described thus: CEETOX_H295R_11DCORT_noMTC: CeeTox H295R High-throughput Steroidogenesis Assay for 11-Deoxycortisol (11DCORT), maximum tolerated concentration (MTC) filtered results only (AID 2283911; active = hit-call score of the fitted dose curve at least 0.9, where 1 is the maximum; inactive = score below 0.9). The conditions noted are these: actives raise or lower the signal. The essentials:
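Steroidogenesis was stimulated in H295R cells with 10 uM forskolin for 48 h before a 48 h chemical exposure. Secreted 11-deoxycortisol was measured by tandem mass spectrometry and fitted bidirectionally against DMSO controls.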

Test [8] is described as follows: CEETOX_H295R_OHPREG_noMTC: CeeTox H295R High-throughput Steroidogenesis Assay for OH-Pregnenolone (OHPREG), maximum tolerated concentration (MTC) filtered results only (AID 2283912; active = hit-call score of the fitted dose curve at least 0.9, where 1 is the maximum; inactive = score below 0.9). The settings on record: actives raise or lower the signal. The essentials: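 H295R human adrenal cells, forskolin-prestimulated (10 uM, 48 h), then exposed to test chemical in 0.1% DMSO for 48 h. 17alpha-hydroxypregnenolone in medium measured by HPLC-MS/MS after MTBE extraction; bidirectional fit versus DMSO, concentrations not MTC-filtered.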

The nature of test [9]: CEETOX_H295R_OHPROG_noMTC: CeeTox H295R High-throughput Steroidogenesis Assay for OH-Progesterone (OHPROG), maximum tolerated concentration (MTC) filtered results only (AID 2283914; active = hit-call score of the fitted dose curve at least 0.9, where 1 is the maximum; inactive = score below 0.9). The settings on record: actives raise or lower the signal. The method, boiled down: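 H295R human adrenal cells prestimulated 48 h with 10 uM forskolin, then exposed 48 h to test chemical (0.1% DMSO final). Medium 17alpha-hydroxyprogesterone extracted with MTBE, quantified by HPLC-MS/MS; bidirectional fit versus DMSO, concentrations not MTC-filtered.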

Test [10] is described as follows: CEETOX_H295R_CORTISOL_noMTC: CeeTox H295R High-throughput Steroidogenesis Assay for Cortisol, maximum tolerated concentration (MTC) filtered results only (AID 2283916; active = hit-call score of the fitted dose curve at least 0.9, where 1 is the maximum; inactive = score below 0.9). The conditions noted are these: actives raise or lower the signal. The method, boiled down: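 H295R adrenal cells were pre-stimulated 48 h with 10 uM forskolin, then exposed 48 h to test chemical in 0.1% DMSO. Medium cortisol was measured by MTBE extraction and HPLC-MS/MS; bidirectional fit versus DMSO, concentrations not MTC-filtered.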

Test [11] can be described thus: CEETOX_H295R_CORTIC_noMTC: CeeTox H295R High-throughput Steroidogenesis Assay for Corticosterone (CORTIC), maximum tolerated concentration (MTC) filtered results only (AID 2283917; active = hit-call score of the fitted dose curve at least 0.9, where 1 is the maximum; inactive = score below 0.9). The settings on record: actives raise or lower the signal. The essentials: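 H295R, 10 uM forskolin prestim 48 h → test chem (0.1% DMSO final) 48 h → media MTBE extraction → HPLC-MS/MS corticosterone. Bidirectional fit vs DMSO baseline; no MTT-based MTC filtering.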

Test [12] in a line: CEETOX_H295R_DOC_noMTC: CeeTox H295R High-throughput Steroidogenesis Assay for DOC, maximum tolerated concentration (MTC) filtered results only (AID 2283918; active = hit-call score of the fitted dose curve at least 0.9, where 1 is the maximum; inactive = score below 0.9). The conditions noted are these: actives raise or lower the signal. The essentials:
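H295R cells prestimulated 48 h with 10 uM forskolin, then exposed 48 h to test chemical (0.1% DMSO final). Medium 11-deoxycorticosterone extracted with MTBE, quantified by HPLC-MS/MS; bidirectional fit versus DMSO, concentrations not MTC-filtered.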

The nature of test [13]: CEETOX_H295R_PROG_noMTC: CeeTox H295R High-throughput Steroidogenesis Assay for Progesterone (PROG), maximum tolerated concentration (MTC) filtered results only (AID 2283920; active = hit-call score of the fitted dose curve at least 0.9, where 1 is the maximum; inactive = score below 0.9). The conditions noted are these: actives raise or lower the signal. The essentials:
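H295R human adrenal cells were prestimulated 48 h with 10 uM forskolin, then exposed 48 h to test chemical (0.1% DMSO final). Progesterone in medium was quantified by HPLC-MS/MS; bidirectional fitting versus DMSO, concentrations not MTC-filtered.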

In test [14] the target is PGR (gene 5241) (UniProt P06401). The test is described as follows: TOX21_PR_BLA_Followup_Agonist_ratio: Tox21 HEK293 Progesterone Receptor (PR) Agonism Beta-lactamase Follow-Up Assay, Ratio (AID 2283933). The essentials:
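HEK293T PR-UAS-bla, 2% CS-FBS; 6 hr preincubation, cpd/DMSO pinned, 16 hr 37C/5% CO2; LiveBLAzer B/G 2 hr RT; FRET ch2/ch1 ratio, agonist direction vs DMSO. Viability by CellTiter-Glo in same wells.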

For test [15] the target is unchanged. The test is described as follows: TOX21_PR_LUC_Followup_Agonist: Tox21 HEK293 Progesterone Receptor (PR) Agonism Luciferase Follow-Up Assay (AID 2283937; active = hit-call score of the fitted dose curve at least 0.9, where 1 is the maximum; inactive = score below 0.9). The method, boiled down: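 Cells: HEK293-PR-A-luc, 3,000/well, 10% charcoal-stripped FBS assay medium. Compound added after 5 h; 16 h, 37C, 0% CO2. ONE-Glo luciferase, luminescence. Positive fit vs DMSO.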

Structures are written as SMILES. Inconclusive results are not listed. Active and inactive are the calls of the source. The calls were made as follows, unless noted: active = hit-call score of the fitted dose curve at least 0.9, where 1 is the maximum; inconclusive = response in the unintended direction; inactive = score below 0.9.

PGR (gene 5241), sequence (P06401 whole entry, looked up): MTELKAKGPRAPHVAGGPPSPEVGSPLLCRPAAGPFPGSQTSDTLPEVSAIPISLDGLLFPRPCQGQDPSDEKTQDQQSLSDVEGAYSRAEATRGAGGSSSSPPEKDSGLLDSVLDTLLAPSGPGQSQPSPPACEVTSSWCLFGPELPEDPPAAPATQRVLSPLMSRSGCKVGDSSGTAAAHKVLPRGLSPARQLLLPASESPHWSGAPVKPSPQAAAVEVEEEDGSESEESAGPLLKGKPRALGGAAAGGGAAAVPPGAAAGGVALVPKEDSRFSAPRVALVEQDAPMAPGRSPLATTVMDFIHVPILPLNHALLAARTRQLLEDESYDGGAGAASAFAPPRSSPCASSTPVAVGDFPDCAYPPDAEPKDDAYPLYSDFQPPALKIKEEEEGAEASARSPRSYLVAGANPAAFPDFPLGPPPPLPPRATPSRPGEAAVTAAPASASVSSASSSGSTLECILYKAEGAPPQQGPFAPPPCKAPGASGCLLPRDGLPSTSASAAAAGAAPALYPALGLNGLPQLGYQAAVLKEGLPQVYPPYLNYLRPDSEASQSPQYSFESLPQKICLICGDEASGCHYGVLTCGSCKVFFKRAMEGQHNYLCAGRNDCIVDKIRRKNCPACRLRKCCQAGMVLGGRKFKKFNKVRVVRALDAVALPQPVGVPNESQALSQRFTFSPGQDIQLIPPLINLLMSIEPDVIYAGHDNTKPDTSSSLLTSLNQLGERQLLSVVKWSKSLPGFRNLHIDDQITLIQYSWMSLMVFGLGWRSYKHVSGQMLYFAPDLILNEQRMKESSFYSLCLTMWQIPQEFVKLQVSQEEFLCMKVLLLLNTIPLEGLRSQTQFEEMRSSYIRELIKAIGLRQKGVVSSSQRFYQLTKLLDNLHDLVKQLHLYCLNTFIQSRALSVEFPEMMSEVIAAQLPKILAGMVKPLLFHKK

As to `ClC1=C(Cl)[C@]2(Cl)[C@@H]3[C@@H]4C[C@@H]([C@H]5O[C@@H]45)[C@@H]3[C@@]1(Cl)C2(Cl)Cl`, the result in test [1], in [3], in test [4] and in [6] was inactive. Further, the results for the AC50 in [2] and in [5] were 20.3 µM (active) and 18.2 µM (active), respectively.

With `CCCCCCOC(=O)c1ccccc1C(=O)OCCCCCC`, the call in test [7], in test [8], in test [9], in test [10], in test [11] and in test [12] was inactive.

For the compound `Oc1c(Cl)c(Cl)c(Cl)c(Cl)c1Cl`, the outcome in [1], in [7], in test [8], in [9], in test [10] and in [11] was inactive. Also, the outcome in test [12] and in [13] was inactive.

`CC#Cc1cc(C)nc(Nc2ccccc2)n1`: the outcome in test [1] was inactive.

Turning to `c1ccc(-c2ccccc2)cc1`, the result in [1] was inactive.

Consider `CC(C)(O)C(=O)Nc1ccc([N+](=O)[O-])c(C(F)(F)F)c1`, for which the result in test [1], in test [14], in test [15] and in [6] was inactive.

Take `CCC(=O)O[C@H]1CC[C@H]2[C@@H]3CCC4=CC(=O)CC[C@]4(C)[C@H]3CC[C@]12C`: the AC50 was 0.646 µM (active) in [1], 12 µM (active) in [14] and 6.3 µM (active) in [15]. Further, the result in test [2], in test [3], in [4], in test [5] and in test [6] was inactive.

Take `Oc1ccc(C(c2ccc(O)cc2)(C(F)(F)F)C(F)(F)F)cc1`: the outcome in [1], in test [3] and in [4] was inactive. Besides, the AC50 in test [2] is 53.5 µM (active); in test [5], 54.7 µM (active).

As for `CCCCCCCCCc1ccc(O)cc1`, the AC50 in test [2] was 68.3 µM (active). For the same compound, the compound was called inactive in test [3], in test [4], in test [5] and in test [6].

As for `CCC(C)(c1ccc(O)cc1)c1ccc(O)cc1`, the outcome in test [1] was inactive.

For `CO/C=C(/C(=O)OC)c1ccccc1COc1cccc(C(F)(F)F)n1`, the outcome in test [1] was inactive.

Regarding `CCNc1nc(NC(C)C)nc(SC)n1`, the outcome in [1] was inactive.

Consider `ClC1=C(Cl)[C@]2(Cl)[C@@H]3[C@@H](Cl)[C@H]4O[C@H]4[C@@H]3C1(Cl)C2(Cl)Cl`, for which, in test [1], the result was inactive.

Regarding `O=NN(c1ccccc1)c1ccccc1`, the result in test [1] was inactive.

Turning to `Cc1cc2c3c(c1)C(c1ccccc1)=N[C@@H](NC(=O)c1ccncc1)C(=O)N3CC2`, in [1], the outcome was inactive.

Regarding `CCC(C)c1cc([N+](=O)[O-])cc([N+](=O)[O-])c1O` (stereo unspecified), the outcome in test [1] was inactive.

Consider `COc1ccc(O)c(C(C)(C)C)c1`, for which the outcome in [1], in test [3], in test [4], in test [5] and in [6] was inactive.
